An excerpt weighted towards active compounds, which were near 19% of everything screened.
DT40 TDP1 no CPT: qHTS for Inhibitors of human tyrosyl-DNA phosphodiesterase 1 (TDP1): qHTS in cells in absence of CPT. DT40 Tdp1-/- hTDP1 cells, no CPT, ATP luminescence, 48 h. Potency, µM (doses to about 46.2 µM), for inactives: top-dose activity change, negative = growth inhibition, most hits filed as inhibitors. hit rate 15% among 420,000; further: potency means the concentration at half of the fitted maximal effect; nearly all actives have a fitted effect of over 55% in size
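Cells were dispensed at 400 per well, compounds added by pin tool, plates incubated ≥48 hr at 37 °C, then CellTiter-Glo added for 30 min at room temperature before luminescence reading. Line: DT40 Tdp1-/- complemented with hTDP1; camptothecin omitted.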
HT1080-NT tox: kills 2HG-producing HT-1080-NT fibrosarcoma cells. HT-1080-NT fibrosarcoma viability, CellTiter-Glo ATP luminescence, 48 h. Potency, µM (series often up to 46.1 µM), inactives show at the highest dose activity, negative = less viability, hits mostly cytotoxic. hit rate 1.6% among 360,000;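 further: NT is the 2HG producing partner of a matched IDH1 knockdown line; potency means the concentration at half of the fitted maximal effect; 0% = DMSO-treated cells and -100% = media-only wells without cells; nearly all actives have a fitted effect of over 55% in size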
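Read-out is CellTiter-Glo luminescence after 10 minutes at room temperature, following 48 hours' compound treatment of HT-1080-NT cells (750 cells/well, RPMI, 5% FBS, 37 degrees C).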
uPA generation: inhibitors of cell surface uPA generation; cell surface uPA generation assay, qHTS; Potency, µM (doses to about 38.3 µM), for the others: top-dose activity change, negative = inhibition, most hits filed as inhibitors; hit rate 0.31% among 330,000; AID 540303; active means well fitted inhibition curve with a large enough effect; inconclusive means small, poorly fitted or top-dose-only effect; inactive means no such curve, though single readings can be large or run the other way; tested in mouse RAW 264.7 cells; further: potency means the concentration at half of the fitted maximal effect; nearly all actives have a fitted effect of over 55% in size
HT1080 IDH1KD tx: toxicity to HT-1080 IDH1 knockdown cells (counter line) | HT-1080 IDH1 knockdown viability, ATP luminescence, 48 h | Potency, µM (titrated, usually from 46.1 µM), for the others: top-dose activity, negative = toxicity, hits mostly cytotoxic | hit rate 2% among 360,000 | AID 686971;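 further: potency means the concentration at half of the fitted maximal effect; 0% = DMSO wells and -100% = cell-free medium wells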
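Using the IDH1-knockdown HT-1080 line run in the same batch and compound series as the NT line, viability after 48 h at 37 °C was determined by CellTiter-Glo luminescence and expressed as % activity.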
IL-1B inflam inh: blocks inflammasome-driven IL-1 beta release; THP-1 LPS/ATP IL-1B secretion, AlphaLISA, 16 h; stronger effect = lower value; activity change, % at 57.5 µM; hit rate 4.7% among 360,000; AID 743279; in the data active means activity change below about -50%; inconclusive means mostly about -30% to -49%
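Secreted IL-1B measured by AlphaLISA bead assay after 16 h compound exposure of THP-1 cells; compounds (final up to 57.5 uM) added 1 h before LPS (250 ng/mL) and ATP (1.25 mM) stimulation; lower signal means less secretion.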
DT40 TDP1 CPT: DT40-hTDP1 cell growth loss with CPT; chicken DT40 Tdp1-/-;hTDP1 cells + 20 nM CPT, ATP luminescence, 48 h; Potency, µM (series often up to 46.2 µM), without a hit: at the top dose activity change, negative = growth inhibition, actives largely listed as inhibitors; hit rate 12% among 420,000; AID 686979; further: potency means the concentration at half of the fitted maximal effect; nearly all actives have a fitted effect of over 55% in size
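Chicken DT40 Tdp1-/- cells stably complemented with human TDP1 were seeded at 400 cells/well in medium containing 20 nM camptothecin, exposed to pin-transferred compounds, and grown at 37 °C for at least 48 hr. Viability was read as ATP luminescence.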
* = called active by the depositor. Unless noted, the call rests on the fitted dose curve; in most records, active means well fitted curve in the direction sought with a large enough effect; inconclusive means small, poorly fitted or top-dose-only effect, or another doubt; inactive means no such curve, though single readings can be large; an effect the other way counts as inactive or inconclusive. Unless noted, on the % scale 0 is the no-effect control and ±100 the full control effect.

How did CCc1ccccc1NC(=O)CN1C(=O)C2CCCN2c2ccc(S(=O)(=O)N(CC)CC)cc21 (centres undefined) do in these assays?
DT40 TDP1 no CPT: -27.0%; DT40 TDP1 CPT: -22.6%

What do the screens show for `COc1ccc(CCCc2nc3ccccc3[nH]2)cc1`?
DT40 TDP1 no CPT: inconclusive; HT1080-NT tox: -0.3%; uPA generation: -2.3%; HT1080 IDH1KD tx: -2.2%; IL-1B inflam inh: 16.5; DT40 TDP1 CPT: -20.6%

What do the screens show for `COc1ccc(CC(=O)Nc2ccccc2N2CCCCC2)cc1OC`?
DT40 TDP1 no CPT: inconclusive; HT1080-NT tox: -2.4%; uPA generation: -0.3%; HT1080 IDH1KD tx: -13.7%; DT40 TDP1 CPT: 5.8%

What do the screens show for `CCN(Cc1ccccc1)S(=O)(=O)c1c(C)[nH]c(C)c1C(=O)N1CCCCC1`?
DT40 TDP1 no CPT: -12.4%; HT1080-NT tox: 2.5%; uPA generation: 5.1%; HT1080 IDH1KD tx: 10.3%; IL-1B inflam inh: -11.7; DT40 TDP1 CPT: -1.0%

What do the screens show for `CCOc1ccc(OCC)c(NS(=O)(=O)c2cc(-c3cc(C)no3)ccc2C)c1`?
DT40 TDP1 no CPT: -12.3%; DT40 TDP1 CPT: -22.2%

How did CC(C)C(c1nnnn1C1CCCCC1)N1CCc2ccccc2C1 (centres undefined) do in these assays?
DT40 TDP1 no CPT: inconclusive; HT1080-NT tox: inconclusive; uPA generation: -5.8%; HT1080 IDH1KD tx: -6.2%; IL-1B inflam inh: -78.5*; DT40 TDP1 CPT: -22.3%

Results for Cc1ccc(S(=O)(=O)C(CNC(=O)C(=O)NCCc2ccccc2)c2cccs2)cc1 (centres undefined) ?
DT40 TDP1 no CPT: 14.6µM*; DT40 TDP1 CPT: 16.4µM*

What do the screens show for `Cc1ccc(-c2ccc(/C=N\NC(=O)C3C(=O)NCC3c3ccccc3)o2)cc1Cl` (centres undefined)?
DT40 TDP1 no CPT: inconclusive; HT1080-NT tox: inconclusive; uPA generation: 6.6%; HT1080 IDH1KD tx: inconclusive; IL-1B inflam inh: -54.9*; DT40 TDP1 CPT: inconclusive

What do the screens show for `Clc1cccc(Cl)c1CSc1nnc(CN2CCOCC2)n1-c1ccccc1`?
DT40 TDP1 no CPT: inconclusive; HT1080-NT tox: -8.8%; uPA generation: -0.8%; HT1080 IDH1KD tx: -7.6%; IL-1B inflam inh: -1.2; DT40 TDP1 CPT: 16.4µM*

What do the screens show for `Cc1cccc(N2CCN(C(=O)C3CCC(CNS(=O)(=O)c4cccs4)CC3)CC2)c1C` (centres undefined)?
DT40 TDP1 no CPT: 13µM*; HT1080-NT tox: -19.2%; uPA generation: -14.5%; HT1080 IDH1KD tx: inconclusive; IL-1B inflam inh: -17.7; DT40 TDP1 CPT: inconclusive

How did Cc1ccc(-c2csc(NC(=O)CCNC(=O)c3ccccc3Cl)n2)cc1 do in these assays?
DT40 TDP1 no CPT: inconclusive; HT1080-NT tox: -9.7%; uPA generation: -2.3%; HT1080 IDH1KD tx: -18.4%; IL-1B inflam inh: -53.4*; DT40 TDP1 CPT: inconclusive

What do the screens show for `Cc1cccc(NC(=O)N2CCN3CCCCC3C2)c1C` (centres undefined)?
DT40 TDP1 no CPT: 2.7%; DT40 TDP1 CPT: 4.2%

What do the screens show for `CSc1ccc(CC(=O)N2CCC(n3nccc3NC(=O)C3CC3)CC2)cc1`?
DT40 TDP1 no CPT: 15.8%; HT1080-NT tox: 20.1%; uPA generation: -2.1%; HT1080 IDH1KD tx: inconclusive; IL-1B inflam inh: 0.0; DT40 TDP1 CPT: -1.2%

Source: PubChem (National Center for Advancing Translational Sciences (NCATS))
